# mHTT-CaM PPI inh = inhibitors of human mutant huntingtin-calmodulin interaction; P42858; AlphaScreen His-mHTT/GST-CaM binding, luminescence; inhibition, % at 15 µM; 3.6% of 190,000 active; AID 1671202;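 note: 0% = both proteins with DMSO and 100% = one protein alone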
# Pf apPOL inh = Pf-apPOL DNA polymerase inhibition | Recombinant Pf-apPOL, molecular beacon fluorescence, 1.5 h | inhibition, % at 10 µM | 0.25% of 210,000 active | AID 1794808
# The depositor's hits bear a star; / = no result shown; ! = not confirmed by another sample. Only a selection was taken, and hits are over-represented in it overall. Cut-off read from the data, not from the text of the source: active = inhibition above about 50%; inactive = the rest.
SMILES,mHTT-CaM PPI inh,Pf apPOL inh
COc1cc(/C=C/c2nc(-c3ccccc3O)n(-c3ccccc3)n2)ccc1O,88*,-8
COc1ccc(N2CCN(Cc3ccc(F)cc3)C(C)C2=O)c(OC)c1 (centres undefined),17,-1
O=C(Nc1ccc(-c2ccc(NC(=O)Nc3cccnc3)cc2)cc1)Nc1cccnc1,10,3
COc1ccc(OC)c(C2C=C(c3ccc(Cl)cc3)Nc3nnnn32)c1 (centres undefined),17,0
COc1ccc(Cl)cc1C(=O)N1CCc2ccccc2C1,27,-6
O=C(Cc1ccccc1Cl)N1CCN(c2nc(CN3CCCC3)cs2)CC1,7,0
CC1CCCCN1C(=O)c1cnc2n(c1=O)CCS2 (centres undefined),1,1
Cc1cc(-c2nnc(NC(=O)C3CCCN(S(=O)(=O)c4cccs4)C3)o2)nn1C (centres undefined),51*,-8
Cc1ccc2occ(C(=O)c3ccc(Cl)cc3)c(=O)c2c1,7,-2
CCn1ccc(C(=O)N2CCCC2c2c(C)noc2C)n1 (centres undefined),-4,4
COc1ccc(C2C(C(=O)Nc3ccc(F)c(Cl)c3)CC(=O)N2c2ccc(OC)cc2)cc1 (centres undefined),100*,-5
CC(C)C(=O)NC(c1ccc2c(c1)OCO2)c1cc(Cl)c2cccnc2c1O (centres undefined),62*,-8
COc1cccc(OC)c1OCC(O)CN1CCN(c2cc(Cl)ccc2C)CC1 (centres undefined),64*,1
O=C(c1ccccc1)c1ccc(N2CCN(C(=O)c3ccccc3F)CC2)c(F)c1,-4,4
CCOc1ccccc1C(=O)Nc1c2c(nn1-c1cccc(C)c1C)CS(=O)C2 (centres undefined),16,-1
CCC(C)NC(=O)C1CC(c2ccc(F)c(C)c2)CN(C(=O)c2ccccc2)C1 (centres undefined),96*,2
CC1CCN(C(=O)c2csc(COc3cccc(Cl)c3)n2)CC1,18,-4
CCOC(=O)/C=C1\CN(Cc2ccccc2)S(=O)(=O)c2ccc(C(F)(F)F)cc21,20,34
O=C(CCN1CCCC1)Nc1cccc(Br)c1,-4,-3
C=C(C)Cn1c(C(=O)N2CCN(C)CC2)cc2sc(C)cc21,8,-6
CC1=Nc2ccccc2NC(=O)C1Cc1ccccc1 (centres undefined),91*,-9
Cc1cccc(C)c1NC(=O)CSc1ncnc2sc(-c3ccccc3)cc12,-3,-4
Cc1nc(-c2ccc(C(=O)N(C)C)cc2)no1,-3,-7
Cc1cc2c(c(=O)[nH]1)C(=O)O/C2=C\c1ccc(F)cc1,13,-8
COc1cccc(N2C(=O)NC3CC2(C)Oc2ccccc23)c1 (centres undefined),88*,-4
SMILES,mHTT-CaM PPI inh,Pf apPOL inh
COc1ccc(OC)c(Nc2ncc3c(n2)CCN(Cc2ccc4c(c2)OCCO4)C3)c1,9,4
CCNC(=O)C1CC(c2ccc(F)c(C)c2)CN(C(=O)c2ccccc2)C1 (centres undefined),93*,-4
CCN(CC)c1ccc(NC(=O)c2ccc(OC)cc2OC)cc1,67*,0
O=c1[nH]c(=O)n(-c2ccccc2F)c(O)c1C=C1C=Nc2ccc(Br)cc21,100*,5
O=C1NC(=O)N(c2ccccc2F)C(=O)/C1=C/c1cn(CC(=O)N2CCCCC2)c2ccccc12,59*,-2
Nc1cc(-c2ccco2)[nH]n1,3,/
COc1cccc(CN2CCc3c(cc(C(=O)Nc4ccccc4)n3C)C2)c1,59*,0
COc1ccc(-c2ccc(CN3C(CC(C)C)C(=O)N(Cc4cn(CCC5OCCCO5)nn4)CCS3(=O)=O)cc2)cc1OC (centres undefined),21,2
O=C(Nc1ccc(Cl)c(Cl)c1)c1ccc(F)c(S(=O)(=O)NCCc2ccccc2)c1,71*,5
O=C(O)c1cccc(Oc2ccccc2)c1,-3,-3
O=C(Cn1cnc([N+](=O)[O-])n1)Nc1cc(Oc2ccc(F)cc2)cc([N+](=O)[O-])c1,29,0
CCN(CC)C(=O)CN1C(=O)C(=O)c2cc(Br)ccc21,97*,/
CCn1cc2c3c(cccc31)CN(C(=O)c1cccc(OC)c1)CC2,69*,-2
Cc1ccc(F)c(NC(=O)c2cc(C(C)C)n3nccc3n2)c1,-12,-2
CCOc1cc(O)c(-c2n[nH]c(C)c2-c2ccc(F)cc2)cc1CC,47,-4
COc1ccc(C(CCN2CCCCC2)c2c(OC)cc(OC)c3c(-c4ccccc4)cc(=O)oc23)cc1 (centres undefined),99*,-8
O=[N+]([O-])c1ccccc1CN1CCCCCCC1,-1,-3
CCOc1cc(C(=O)NCCSc2c(C)[nH]c3ccccc23)cc(OCC)c1OCC,19,-6
Cc1cccc(-c2nc(C3CCN(S(=O)(=O)c4ccc(Cl)s4)CC3)no2)c1,-6,-8
CCC1CCCCN1C/C=C/c1ccccc1[N+](=O)[O-] (centres undefined),-8,0
O=C(O)Cc1nc(-c2cccnc2)n[nH]1,-14,4
CNC(=O)c1c(NC(=O)c2ccccc2Oc2ccccc2)sc(C)c1C,-1,6
O=S(=O)(Nc1ccc(Cl)cc1)c1ccc2nc(-c3ccccc3)[nH]c2c1,3,9
Cc1[nH]c2ccccc2c1C=Nc1c(-c2ccco2)nc2ccccn12,91*,-3
O=c1oc2ccccc2cc1-c1cccc(N=Cc2ccccc2O)c1,6,-3
SMILES,mHTT-CaM PPI inh,Pf apPOL inh
COc1cccc(C2C3=C(Nc4c2c(=O)n(C)c(=O)n4C)c2ccccc2C3=O)c1 (centres undefined),5,1
CCCNCc1nc2sc3c(c2c(=O)[nH]1)CCC3,39,-3
O=C(NCc1cccnc1)c1cccc(CN2C(=O)C3CCCN3C(=O)c3ccccc32)c1 (centres undefined),-6,-5
CC(=O)Nc1cc(C(=O)NCCC2=CCCCC2)c2ccc(C)nc2c1,39,15
Cc1cc(OCC(=O)Nc2cccc(Cl)c2)nc(N2CCCC2)n1,-4,2
Cc1cccc(-n2nc3c(c2NC(=O)c2cccs2)CSC3)c1C,23,-3
O=[N+]([O-])c1cc(Br)c2nsnc2c1Br,30,-6
Cn1ncc([N+](=O)[O-])c1C(=O)NNC(=S)NC1CCCC1,-2,/
C1=CC2c3cccc4c3N(CC2C1)CC1CC=CC41 (centres undefined),40,/
Cc1cccc(NC(=O)N2CCc3c(c(COCc4ccc(Cl)cc4)nn3C)C2)c1,46,-3
Oc1oc(-c2ccccc2Br)nc1C=Nc1cc(Cl)ccc1Cl,0,0
Cc1ccc(NC(=O)N2CC3CCCN3c3ccccc32)cc1 (centres undefined),59*,-3
COc1cccc(NC2=C(N3CCCC3)C(=O)c3ccccc3C2=O)c1,100*,0
COc1cc(CSc2nnc(C34CC5CC(CC(C5)C3)C4)o2)cc(OC)c1OC,-8,/
